Common to all, as to experiment: PBM; 200 nM protein, PBS
What all share (conditions): dsDNA, one strand shown

The target of test [1] is T1, VENTX (Homo sapiens, UniProt O95231 78-163, R121Q).
T1 sequence: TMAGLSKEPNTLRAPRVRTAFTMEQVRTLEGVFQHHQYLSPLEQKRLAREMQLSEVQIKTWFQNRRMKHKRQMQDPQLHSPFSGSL

The target of test [2] is T2, NKX2-4 (Homo sapiens, UniProt Q9H2Z4 175-261, P217L).
T2 sequence: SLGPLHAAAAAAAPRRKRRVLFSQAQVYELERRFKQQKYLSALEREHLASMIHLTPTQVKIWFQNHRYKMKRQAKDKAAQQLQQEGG

For test [3], the target named is T3, NKX2-4 (Homo sapiens, UniProt Q9H2Z4 175-261, T231S).
T3 sequence: T2 sequence with L43P, T57S

Test [4] deals with T4, NKX2-4 (Homo sapiens, UniProt Q9H2Z4 175-261).
T4 sequence: T2 sequence with L43P

Test [5] deals with T5, NKX2-4 (Homo sapiens, UniProt Q9H2Z4 175-261, R246Q).
T5 sequence: T2 sequence with L43P, R72Q

Test [6] has as its target ALX1 (Homo sapiens, UniProt Q15699 118-204).
For test [7], the target named is T6, NKX2-6 (Homo sapiens, UniProt A6NCS4 118-204, R150C).
T6 sequence: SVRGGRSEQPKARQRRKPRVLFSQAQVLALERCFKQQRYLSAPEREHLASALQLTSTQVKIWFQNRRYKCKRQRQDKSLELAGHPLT

Test [8] concerns the target T7, NKX2-6 (Homo sapiens, UniProt A6NCS4 118-204).
T7 sequence: T6 sequence with C33R

Test [9] has as its target T8, NKX2-6 (Homo sapiens, UniProt A6NCS4 118-204, F151L).
T8 sequence: T6 sequence with C33R, F34L

Test [10] deals with NKX3-2 (Homo sapiens, UniProt P78367 192-278, P234S).
Chain of NKX3-2 (Homo sapiens, UniProt P78367 192-278, P234S) (P78367 192-278 P234S): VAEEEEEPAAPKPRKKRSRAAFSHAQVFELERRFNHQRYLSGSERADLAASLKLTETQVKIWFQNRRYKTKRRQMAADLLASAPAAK
Test [11] addresses NKX3-2 (Homo sapiens, UniProt P78367 192-278).

The record followed here is paper PMC11006913.

Changes are numbered by the printed parent chain.

Chain of NKX3-2 (Homo sapiens, UniProt P78367 192-278) (P78367 192-278): as the sequence (P78367 192-278 P234S) above, with S43P counted along it
Chain of ALX1 (Q15699 118-204): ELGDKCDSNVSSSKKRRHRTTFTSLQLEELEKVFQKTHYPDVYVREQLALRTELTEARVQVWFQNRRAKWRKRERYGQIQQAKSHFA

As to ACCATTAG, in [1], the binding signal is 11.7 upbm affinity estimate (log intensity, higher = more binding, comparable within an allelic series).

As to GCGGCGAC, the binding signal in [2] was 9.68 upbm affinity estimate (log intensity, higher = more binding, comparable within an allelic series); in [3], 9.58 upbm affinity estimate (log intensity, higher = more binding, comparable within an allelic series); in test [4], 9.61 upbm affinity estimate (log intensity, higher = more binding, comparable within an allelic series); in [5] it was 9.79 upbm affinity estimate (log intensity, higher = more binding, comparable within an allelic series).

Regarding CGCGGCCC, the binding signal in [2] was 9.94 upbm affinity estimate (log intensity, higher = more binding, comparable within an allelic series); in [3] it was 9.93 upbm affinity estimate (log intensity, higher = more binding, comparable within an allelic series); in test [4], 10 upbm affinity estimate (log intensity, higher = more binding, comparable within an allelic series); in [5] it was 9.94 upbm affinity estimate (log intensity, higher = more binding, comparable within an allelic series).

As for ACTATAAG, the binding signal is 11.5 upbm affinity estimate (log intensity, higher = more binding, comparable within an allelic series) in test [2]; 11.4 upbm affinity estimate (log intensity, higher = more binding, comparable within an allelic series) in [4]; 11.8 upbm affinity estimate (log intensity, higher = more binding, comparable within an allelic series) in test [5].

For the sequence TGCCCCCA, the binding signal in [2] is 9.77 upbm affinity estimate (log intensity, higher = more binding, comparable within an allelic series); in test [3] it was 9.8 upbm affinity estimate (log intensity, higher = more binding, comparable within an allelic series); in test [4], 9.76 upbm affinity estimate (log intensity, higher = more binding, comparable within an allelic series); in test [5], 9.88 upbm affinity estimate (log intensity, higher = more binding, comparable within an allelic series).

In the case of ACTCTTAA, the binding signal in test [2] was 12.4 upbm affinity estimate (log intensity, higher = more binding, comparable within an allelic series); in test [6], 8.51 upbm affinity estimate (log intensity, higher = more binding, comparable within an allelic series).

Regarding AAGTGGAA, the binding signal in test [2] was 12.4 upbm affinity estimate (log intensity, higher = more binding, comparable within an allelic series); in test [7], 11.6 upbm affinity estimate (log intensity, higher = more binding, comparable within an allelic series); in test [8], 13.3 upbm affinity estimate (log intensity, higher = more binding, comparable within an allelic series); in test [5], 12.9 upbm affinity estimate (log intensity, higher = more binding, comparable within an allelic series); in test [9], 10.6 upbm affinity estimate (log intensity, higher = more binding, comparable within an allelic series).

For the sequence ACTCATAG, the binding signal is 11.7 upbm affinity estimate (log intensity, higher = more binding, comparable within an allelic series) in test [2]; 11.8 upbm affinity estimate (log intensity, higher = more binding, comparable within an allelic series) in test [3]; 11.6 upbm affinity estimate (log intensity, higher = more binding, comparable within an allelic series) in test [4]; 11.9 upbm affinity estimate (log intensity, higher = more binding, comparable within an allelic series) in test [5].

With CACTCTTA, the binding signal in test [2] is 12.3 upbm affinity estimate (log intensity, higher = more binding, comparable within an allelic series); in test [3] it was 12.7 upbm affinity estimate (log intensity, higher = more binding, comparable within an allelic series); in test [4] it was 12.3 upbm affinity estimate (log intensity, higher = more binding, comparable within an allelic series); in [5], 12.8 upbm affinity estimate (log intensity, higher = more binding, comparable within an allelic series); in [10], 12.5 upbm affinity estimate (log intensity, higher = more binding, comparable within an allelic series); in test [11], 12.6 upbm affinity estimate (log intensity, higher = more binding, comparable within an allelic series).

Consider CCCGGCCC, for which the binding signal in [2] was 9.77 upbm affinity estimate (log intensity, higher = more binding, comparable within an allelic series); in test [3], 9.78 upbm affinity estimate (log intensity, higher = more binding, comparable within an allelic series); in [4] it was 9.81 upbm affinity estimate (log intensity, higher = more binding, comparable within an allelic series); in [5], 9.84 upbm affinity estimate (log intensity, higher = more binding, comparable within an allelic series).

As for ACTCTTAT, the binding signal was 12.2 upbm affinity estimate (log intensity, higher = more binding, comparable within an allelic series) in [2]; 12.5 upbm affinity estimate (log intensity, higher = more binding, comparable within an allelic series) in test [3]; 12.1 upbm affinity estimate (log intensity, higher = more binding, comparable within an allelic series) in [4]; 12.5 upbm affinity estimate (log intensity, higher = more binding, comparable within an allelic series) in test [5].

In the case of GCTGTGCA, the binding signal in [2] is 9.63 upbm affinity estimate (log intensity, higher = more binding, comparable within an allelic series); in [3] it was 9.66 upbm affinity estimate (log intensity, higher = more binding, comparable within an allelic series); in test [4], 9.61 upbm affinity estimate (log intensity, higher = more binding, comparable within an allelic series); in test [5], 9.6 upbm affinity estimate (log intensity, higher = more binding, comparable within an allelic series).

With CCACTCCA, the binding signal in test [2] is 12.5 upbm affinity estimate (log intensity, higher = more binding, comparable within an allelic series); in test [3], 12.8 upbm affinity estimate (log intensity, higher = more binding, comparable within an allelic series); in [4] it was 12.3 upbm affinity estimate (log intensity, higher = more binding, comparable within an allelic series); in test [5] it was 12.9 upbm affinity estimate (log intensity, higher = more binding, comparable within an allelic series).

For ACTTAGCT, the binding signal in test [2] is 11.7 upbm affinity estimate (log intensity, higher = more binding, comparable within an allelic series); in test [3] it was 11.8 upbm affinity estimate (log intensity, higher = more binding, comparable within an allelic series); in test [4], 11.5 upbm affinity estimate (log intensity, higher = more binding, comparable within an allelic series); in test [5], 11.9 upbm affinity estimate (log intensity, higher = more binding, comparable within an allelic series).
